# Results taken from PubChem BioAssay AID463195 (Sanford-Burnham Center for Chemical Genomics, 2010).
# Among all 330,000 compounds or so, about 4,600 (1.4%) were called active.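 The calls were made as follows: active = inhibition of 40% or more at the single tested concentration; inactive = the rest.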 This excerpt belongs to a sample that is enriched for actives.
# Experiment: wild-type TIM10 yeast growth inhibition – luminescence, uHTS, counter-screen for tim10-1 yeast inhibitor project, primary screen (AID 463195);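 also: wild-type TIM10 isogenic control strain grown at permissive 25 °C; 0% = DMSO yeast wells and 100% = minimal medium wells without yeast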
# Conditions: S. cerevisiae TIM10 strain growth, BacTiter-Glo luminescence, 24 h; at 10 µM; stronger effect = higher value
row,Compound,inhibition
1,CC(C)CCNC(=O)C1CCC(CNc2c(N3CCC(C)CC3)c(=O)c2=O)CC1 (stereo not given),2.16% (inactive)
2,Cc1ccc(-c2cn3cc(C)ccc3n2)cc1,65% (active)
3,CCc1cc(C(=O)c2ccc(OC)cc2)c(NC(=O)CN2CCN(C)CC2)s1,14.6% (inactive)
4,FC(F)(F)c1cnc(Oc2ccccc2-c2nnc(-c3ccc(Cl)cc3)o2)c(Cl)c1,92.4% (active)
5,Cc1ccc(-c2ccnc3nc(Sc4ncc(C(F)(F)F)cc4Cl)nn23)cc1,42.2% (active)
6,COC(=O)Cc1c(O)ccn(Cc2cccc(C(F)(F)F)c2)c1=O,11.1% (inactive)
7,Cc1ccnc(SCC(=O)Nc2cccc(S(=O)(=O)N3CCOCC3)c2)n1,-2.35% (inactive)
8,O=C(CNC(=O)c1cccs1)N/N=C/c1cccc(Br)c1,18.4% (inactive)
9,CCCCNC(=S)N/N=C1\CCCCc2ccccc21,48.2% (active)
10,O=C(N/N=C/c1cccc(O)c1)c1cc2c(ccc3ccccc32)o1,7.41% (inactive)
11,Cc1cc(C)cc(OCC(=O)O/N=C(\N)Cc2ccc([N+](=O)[O-])cc2)c1,18.5% (inactive)
12,C=CCNC(=S)NNC(=O)COc1c(Cl)cc(Cl)cc1Cl,57.7% (active)
13,C=CCN(c1ccc(Cl)cc1)S(=O)(=O)c1cccc(C(=O)OCC(=O)N(C)C)c1,-12.8% (inactive)
14,COc1ccc(CNC(=O)CCn2cccc2)cc1,-5.68% (inactive)
15,CCOCCCN1C(=O)C2C(C(=O)Nc3ccc(OCC)cc3)C3C=CC2(O3)C1C(=O)NC1CCCCC1 (stereo not given),5.11% (inactive)
16,CC(C)(C)c1ccc(CN2C(=O)c3ccccc3S2(=O)=O)cc1,11% (inactive)
17,C=C1C2C[C@H](O)C(C)(C)[C@@]2(O)[C@H](O)C[C@]23C[C@@](C)(O)[C@H](CC[C@H]12)[C@H]3O (stereo not given in full),-10.5% (inactive)
18,CC(C)c1nc(SCC(=O)Nc2cccc(C(=O)O)c2)c2c3c(sc2n1)CCCC3,6.83% (inactive)
19,COc1cc(/C=C/CO)cc(OC)c1O[C@@H]1O[C@H](CO)[C@@H](O)[C@H](O)[C@H]1O,-4.81% (inactive)
20,Oc1ccc2ccc3cccc[n+]3c2c1,-22.6% (inactive)

row,Compound,inhibition
1,CCn1c(=O)c(=O)n(CC)c2cc(S(=O)(=O)N3CCc4ccccc43)ccc21,14.7% (inactive)
2,NC(=S)N/N=C/c1coc2cc(Cl)ccc2c1=O,42.4% (active)
3,CCOC(=O)CNC(=O)CSc1nc2cccnc2n1CC,7.72% (inactive)
4,CCSc1ccccc1C(=O)NCc1ccc(OC)cc1,-1.39% (inactive)
5,COCCNC(=O)/C(C#N)=C/c1cccc(OCc2ccccc2)c1,55.7% (active)
6,Cc1cccc(OCc2nnc(SCc3nc4cc(C(F)(F)F)ccc4c(=O)[nH]3)o2)c1,23% (inactive)
7,O=C1OCCN1C(=O)[C@H]1[C@H](c2ccc(F)cc2)C(c2ccccc2)=NN1c1ccc(Br)cc1,16.8% (inactive)
8,CCc1ccc(S(=O)(=O)Nc2cc3c(cc2N2CCCCC2)n(C)c(=O)c(=O)n3C)cc1,18% (inactive)
9,CC(C(=O)Nc1ccc(F)c(F)c1F)N1CCCCCC1 (stereo not given),-12.6% (inactive)
10,CCc1ccc(C(=O)NN=C2CCCCCC2)s1,-0.295% (inactive)
11,O=C(COC(=O)c1ccc([N+](=O)[O-])o1)NC12CC3CC(CC(C3)C1)C2,44.7% (active)
12,COc1ccccc1NC(=O)CSc1nnc(Cn2nnc(-c3ccccc3)n2)n1-c1ccccc1,6.08% (inactive)
13,CCOc1ccc2nc(N(CCCN(C)C)C(=O)c3ccc(C(=O)c4ccccc4)cc3)sc2c1,11.2% (inactive)
14,Cc1c(NC(=O)C(C)OC(=O)c2c3c(nc4ccccc24)CCC(C)C3)c(=O)n(-c2ccccc2)n1C (stereo not given),-6.65% (inactive)
15,CS(=O)(=O)N(CC(=O)N1CCOCC1)c1ccc2c3c(cccc13)CC2,8.14% (inactive)
16,O=C(Nc1ccc([N+](=O)[O-])cc1)C1CC12CCC2 (stereo not given),14.3% (inactive)
17,CC(=O)Cc1nsc(NC(=O)c2ccc(Cl)cc2Cl)n1,45.2% (active)
18,Cc1cc(NCc2ccco2)n2c(nc3ccccc32)c1C#N,-0.142% (inactive)
19,CCC1C/C(=C/c2cccs2)C(=O)/C(=C/c2cccs2)C1 (stereo not given),8.85% (inactive)
20,CCO/C=C1\C(=O)N(c2ccc(OCC)cc2)C(=O)c2ccccc21,1.43% (inactive)

row,Compound,inhibition
1,Cc1cccc(NC(=S)NCc2ccc3[nH]c4c(c3c2)CCCC4)c1,42.9% (active)
2,Cc1[nH]n(C)c(=O)c1N=Nc1ccc(S(C)(=O)=O)cc1,6.98% (inactive)
3,COC(=O)c1c(NC(=O)CCN2CCOCC2)sc2c1CCCC2,9.98% (inactive)
4,S=C(NNC(=S)NC1CC2C=CC1C2)NC1CC2C=CC1C2 (stereo not given),11.5% (inactive)
5,CCOCCCn1c(SCC(=O)Nc2cc(OC)ccc2OC)nc2ccccc2c1=O,11.4% (inactive)
6,O=C(Nc1ccc(Cl)c(Cl)c1)N1CC=C(c2ccccc2)CC1,48.1% (active)
7,CS/C(=C\[N+](=O)[O-])Nc1ccc(C)cc1,30% (inactive)
8,NS(=O)(=O)c1ccc(CCNC(=O)CCCn2c(SCC(=O)N3CCCC3)nc3ccsc3c2=O)cc1,-3.82% (inactive)
9,CCOC(=O)c1[nH]c2c(c1-c1ccccc1)C(=O)CC(c1ccc(Cl)cc1)C2 (stereo not given),3.98% (inactive)
10,COc1ccc(C(=O)C[n+]2ccc(N)c(C)c2C)cc1,-13.7% (inactive)
11,C=CCNC(=O)c1ccc2c3n(nc2c1)-c1ccc(C)cc1CO3,47% (active)
12,CC(=O)C1=C(O)C(=O)N(c2cccnc2)C1c1ccc([N+](=O)[O-])cc1 (stereo not given),-3.83% (inactive)
13,Cc1ccc2occ(/C=N/NC(=O)c3ccccc3C)c(=O)c2c1,20.6% (inactive)
14,O=C(O)CCc1nc2cc(Cl)ccc2n(Cc2ccccc2)c1=O,21.5% (inactive)
15,CCN(CC)CCNC(=O)c1sc2ncn(CC(=O)Nc3ccc(C)c(Cl)c3)c(=O)c2c1C,-10.3% (inactive)
16,Cc1ccc(C(=O)/C=C/c2c(C)nn(-c3ccccc3)c2Cl)cc1,29.3% (inactive)
17,CCC1=NN(C(=O)Cc2ccc([N+](=O)[O-])cc2)C(O)(c2ccc(Br)cc2)C1 (stereo not given),27% (inactive)
18,O=C(O)c1cccc(NC(=S)N/N=C/c2c[nH]c3ccccc23)c1,11.4% (inactive)
19,CC(=O)Nc1ccc(Nc2c([N+](=O)[O-])cc(S(C)(=O)=O)cc2[N+](=O)[O-])cc1,-6.6% (inactive)
20,CSc1ccc(C(=O)C2CCCN(C(=O)c3ccc(C)nc3)C2)cc1 (stereo not given),-8.56% (inactive)
